Reference: PubChem BioAssay (NCI)
This is part of a sample that, as a whole, favours compounds with a hit. Of some 83,000 tested, about 20% had one in any assay.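 Step 1: grow cells in 96-well plates. Step 2: add test compound at a single concentration. Step 3: incubate 48 h. Step 4: record percent growth.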 Unmarked numbers belong to inactive results. Active and inactive are the calls of the source. Rule for the calls: active = growth percent below 10; inactive = the rest.

How the values were obtained:
Assay in all cases: NCI-60 one-dose screen, 48 h (100 = growth as untreated, 0 = no growth, -100 = all killed)
Conditions in all cases: 10 µM unless noted
NCI-H23 lung = test system: NCI-H23 lung
NCI-H226 lung = test system: NCI-H226 lung
NCI-H322M lung = test system: NCI-H322M lung
HOP-62 NSCLC = test system: HOP-62 NSCLC
NCI-H460 lung = test system: NCI-H460 lung
HOP-92 NSCLC = test system: HOP-92 NSCLC
NCI-H522 lung = test system: NCI-H522 lung
A549/ATCC NSCLC = test system: A549/ATCC NSCLC
786-0 renal = test system: 786-0 renal
COLO 205 colon = test system: COLO 205 colon
DU-145 prostate = test system: DU-145 prostate
K-562 leukemia = test system: K-562 leukemia
MALME-3M melanoma = test system: MALME-3M melanoma
MDA-MB-231 breast = test system: MDA-MB-231 breast
RXF 393 renal = test system: RXF 393 renal
SF-268 CNS = test system: SF-268 CNS
SF-295 CNS = test system: SF-295 CNS
SF-539 CNS = test system: SF-539 CNS
UACC-257 melanoma = test system: UACC-257 melanoma
M14 melanoma = test system: M14 melanoma

SMILES | growth (NCI-H23 lung) | growth (NCI-H226 lung) | growth (NCI-H322M lung) | growth (HOP-62 NSCLC) | growth (NCI-H460 lung) | growth (HOP-92 NSCLC) | growth (NCI-H522 lung) | growth (A549/ATCC NSCLC) | growth (786-0 renal) | growth (COLO 205 colon) | growth (DU-145 prostate) | growth (K-562 leukemia) | growth (MALME-3M melanoma) | growth (MDA-MB-231 breast) | growth (RXF 393 renal) | growth (SF-268 CNS) | growth (SF-295 CNS) | growth (SF-539 CNS) | growth (UACC-257 melanoma) | growth (M14 melanoma)
COc1cc(CNC(=O)C[C@H](C)CCC=C(C)C)ccc1OCc1cn(-c2ccc(Cl)cc2Cl)nn1 | 56.6% | 66.4% | 95.2% | 11.3% | 75.1% | -3.27% (active) | 55.4% | 59.4% | 38.9% | 105% | 90.5% | 81.4% | 79.3% | 59.7% | 14.1% | 52.3% | 41.8% | 66.9% | 92% | 102%
COc1ccc(-c2nc3ccccc3n2CC(=O)N=Nc2c(O)[nH]c3ccc(Br)cc23)cc1 | 78.8% | 100% | 103% | 69.8% | 80.6% | 79.8% | 67.4% | 98.2% | 97.3% | 83% | 33.7% | 35.3% | 79.3% | 57.5% | 64.3% | 96% | 81.1% | 87.9% | 120% | 77.4%
N/C(=N\c1nc2ccccc2s1)NC(=O)Nc1ccccc1F | 19.9% | 46.2% | 54.5% | 0.224% (active) | 30.2% | 19.3% | -45.5% (active) | 47.5% | 17.7% | -33% (active) | 9.55% (active) | 13.1% | 33.3% | 19.9% | -1.57% (active) | 47.2% | 2.32% (active) | -40.1% (active) | 84.5% | 31.1%
CC(C)CN1C(=O)/C(=C\C(=O)c2cc3ccccc3oc2=O)c2ccccc21 | 90.5% | 83.5% | 96.7% | 97.9% | 103% | 104% | 31.5% | 109% | 105% | 26.8% | 98.3% | 1.97% (active) | 59% | 87.5% | 85.4% | 106% | 105% | 102% | 106% | 85%
COC(=O)c1cc(C(=O)C(C)(C)C)n2c3ccccc3c3ccccc3c12 | 92.4% | 100% | 102% | 132% | 106% | 63.2% | 103% | 115% | 93% | 112% | 97.4% | 77.1% | 109% | 79.4% | 91.3% | 103% | 93.5% | 96.7% | 117% | 96.7%
C/C(=N/O)c1ccc(NC(=O)CSc2nnc(-c3ccc(-c4nc5ccc(Cl)cc5[nH]4)cc3)o2)cc1 | -59.5% (active) | -39% (active) | 3.18% (active) | -82% (active) | -100% (active) | -53.4% (active) | -48.6% (active) | -13.3% (active) | -66.1% (active) | 50.3% | -13.6% (active) | 14.9% | -80.8% (active) | -96.5% (active) | -71.5% (active) | 17.6% | -16.4% (active) | -100% (active) | -36.9% (active) | -62.7% (active)
Clc1ccc(Nc2nnc(-c3c[nH]c4ccccc34)o2)cc1 | 77.9% | 66.7% | 91.3% | 67.8% | 83% | 70.9% | 24.2% | 68.6% | 90.1% | 116% | 91% | 32% | 78.8% | 65.1% | 90.2% | 68.6% | 68.6% | 66.5% | 84.4% | 80.9%
O=C(N/N=C/c1c[nH]c2ccccc12)Nc1ccc(F)c(Cl)c1 | 28.8% | 65.6% | 85.8% | 53.8% | 23% | 39.9% | -29.1% (active) | 39.4% | 33.9% | 33.7% | 61.5% | 15.4% | 56.3% | 61.3% | 18.3% | 39.7% | 13.8% | 27.3% | 60.9% | 33.7%
O=C(Nc1ccc(Br)cc1)Nc1ccc(-c2ccc3c(c2)NC(=O)/C3=C\c2ccc[nH]2)cc1 | 30.7% | 66.2% | 46.1% | 53.1% | 8.75% (active) | 92.1% | 24.1% | 37.7% | 61% | 57.2% | 27.9% | 18.6% | 61.6% | 66.3% | 25.3% | 40.3% | 22.9% | 26.5% | 75.4% | 32.3%
CN1CCN(c2ccc3c4c(cccc24)C(=O)N(c2cccc(-c4nn(-c5ccccc5)cc4-c4nc5ccccc5s4)c2)C3=O)CC1 | 97.9% | 95.9% | 111% | 114% | 18.5% | 71.7% | 110% | 97.9% | 46.5% | 91.1% | 58.4% | -57.6% (active) | 74.4% | 33.7% | 72.9% | 100% | 112% | 81.6% | 119% | 90.6%
C#CCN(C)CCCOc1ccc(N(CC)C(=O)c2cc(C(C)C)c(O)cc2O)cc1Cl | -5.94% (active) | -13.8% (active) | 23.4% | 26% | -52.4% (active) | -44.6% (active) | -14.9% (active) | 15.9% | 21.6% | 4.62% (active) | 1.4% (active) | -26.6% (active) | -51.5% (active) | -45.3% (active) | 2.57% (active) | 28.2% | -2.79% (active) | 6.42% (active) | -11.6% (active) | -45.8% (active)
O=C(NNC(=O)c1ccc(OCc2nc3ccc(Cl)cc3[nH]2)cc1)Nc1ccc(Cl)c(C(F)(F)F)c1 | 35.9% | 64.1% | 43.6% | 68.4% | 38.1% | -1.57% (active) | 49% | 57.1% | 70.1% | 85.6% | 65.7% | 39.1% | 45.7% | 17.4% | 67.3% | 78.2% | 84.9% | 39.3% | 73% | 79.2%
Cn1cc(-c2cc(N)n3nc(-c4c[nH]c5ccc(Cl)cc45)cc3n2)c2cc(Br)cnc21 | -58.6% (active) | -12.5% (active) | 32.3% | -22.4% (active) | -58% (active) | -76.8% (active) | -71% (active) | -64.9% (active) | -93.7% (active) | -91.6% (active) | -71.6% (active) | -63.7% (active) | -79.1% (active) | -73.4% (active) | -70.4% (active) | 9.71% (active) | -50.9% (active) | -91.1% (active) | -55% (active) | -92.4% (active)
COc1ccc2[nH]c(=O)c(CSc3ccccc3Nc3nccc(-c4ccc5c(c4)OCO5)n3)cc2c1 | 94.9% | 76.1% | 92.5% | 94.1% | 83.5% | 90.3% | 66.1% | 76.3% | 90.1% | 101% | 78.4% | 52.7% | 99.4% | 93.7% | 79.7% | 73.4% | 104% | 95% | 96.6% | 91.5%
O=C(CSc1nnc(-c2ccc(-c3nc4ccccc4[nH]3)cc2)o1)Nc1ccc(Cl)cc1 | -6.9% (active) | 40.3% | 61.5% | 0.484% (active) | -65.4% (active) | -5.87% (active) | 0.5% (active) | 1.88% (active) | -37.8% (active) | 61.7% | 13.1% | 10.7% | 29.1% | -24.9% (active) | -61.7% (active) | 38.5% | 39% | -94.2% (active) | 48.9% | -0.25% (active)
